Source: PubChem BioAssay (EPA / NIEHS)
Several values for one entry are separate records, joined by “and”; a condition that tells them apart may be missing. Equal values may be shown once. Some structures have more than one record in an assay (separate samples or runs), and their calls can disagree. Activity calls are given as the source filed them. Rule for the calls: active = hit-call score of the fitted dose curve at least 0.9, where 1 is the maximum; inactive = score below 0.9.

System: not listed separately
Assay: ATG_DR4_LXR_CIS: Attagene CIS-FACTORIAL HepG2 Assay for human Liver X Receptor (LXR), DR4 submotif (AID 2282929)
Settings: HepG2 Attagene DR4 cis-reporter, mRNA transcription; actives raise or lower the signal
Procedure, shortened: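 After transient transfection with multiplexed cis-promoter reporter units, HepG2 cells received test chemicals for 24 h. Reporter mRNA induction, detected by fluorescence after RT-PCR and capillary electrophoresis, was scored relative to DMSO.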

SMILES	outcome	AC50
CC(C)(C)CC(C)(C)c1ccc(O)c(-n2nc3ccccc3n2)c1	inactive	
CC(=O)NC1(c2cccc(F)c2)CCN(CC[C@@]2(c3ccc(Cl)c(Cl)c3)CN(c3ccccc3)C(=O)CO2)CC1		37.2 µM (active)
CCc1ccc(CCOc2ccc(CC3SC(=O)NC3=O)cc2)nc1 (configuration not stated)	inactive	
CCOC(=O)CC(O)(CC(=O)OCC)C(=O)OCC	inactive	
Oc1cc2ccccc2c2ccccc12	inactive	
CC[C@H](C)[C@@H](C(=O)O)n1sc2ccccc2c1=O	inactive	
CCCCC[C@H](O)CC(=O)CCc1ccc(O)c(OC)c1	inactive	
CN1CCN(c2ccccc2/C=C2\SCCN(c3ccc(Cl)c(Cl)c3)C2=O)CC1	inactive	
Cc1oc(-c2ccccc2)nc1CCOc1ccc(C[C@H](Nc2ccccc2C(=O)c2ccccc2)C(=O)O)cc1	inactive	
CCc1nn(C2CCCCC2)c2cc(C3(C#N)CCC(C(=O)O)CC3)ccc12 (configuration not stated)		129 µM (active)
CC[C@H](c1ccc(O)cc1)[C@@H](CC)c1ccc(O)cc1	inactive	11.1 µM (active) and 11 µM (active)
N#C[C@@H]1CC(F)(F)CN1C(=O)CNC1CC2CCC(C1)N2c1ncccn1 (some centres not stated)	inactive	
CCCCCCCCCCCCc1ccccc1S(=O)(=O)O	inactive	
OCCC(F)(F)C(F)(F)C(F)(F)C(F)(F)C(F)(F)C(F)(F)C(F)(F)C(F)(F)F	inactive	40.1 µM (active)
C[C@@H]1C[C@H]2[C@@H]3CCC4=CC(=O)C=C[C@]4(C)[C@@]3(F)[C@@H](O)C[C@]2(C)[C@@]1(O)C(=O)COP(=O)(O)O	inactive	
COCC(C)O (configuration not stated)	inactive	
OC1CCCCC1	inactive	
O=[N+]([O-])c1ccc(O)cc1	inactive	

SMILES	outcome	AC50
CC(C)(C)c1cc(C(C)(C)C)c(O)c(C(C)(C)C)c1	inactive	
O=C(OCCOCCOC(=O)c1ccccc1)c1ccccc1	inactive	
CCC(C)(C)C1CCC(O)CC1 (configuration not stated)	inactive	172 µM (active)
Cc1cc(CCN2CCN(c3nsc4ccccc34)CC2)cc2c1NC(=O)CC2(C)C		2.82 µM (active)
c1ccc2cc3c(ccc4ccccc43)cc2c1	inactive	1.7 µM (active) and 1.25 µM (active) and 3.19 µM (active)
CCCOC(=O)c1ccc(O)cc1	inactive	26.1 µM (active)
CN1CCC[C@H]1c1cccnc1	inactive	
NC(=O)N(O)[C@@H]1C=C[C@H](Oc2cccc(Oc3ccc(F)cc3)c2)C1	inactive	
COC(=O)CCCCC(=O)OC	inactive	
CC(O)CO (configuration not stated)	inactive	
O=C(O)Cc1cc(I)c(Oc2cc(I)c(O)c(I)c2)c(I)c1	inactive	14.9 µM (active)
CC(=O)CC(C)(C)O	inactive	
CCN(CC)CCNc1ccc(CNC=O)c2sc3ccc(OC)cc3c(=O)c12	inactive	
CCCCC(CC)COC(=O)CCCCC(=O)OCc1ccccc1 (configuration not stated)	inactive	
CC#C[C@]1(O)CC[C@H]2[C@@H]3CCC4=CC(=O)CCC4=C3[C@@H](c3ccc(N(C)C)cc3)C[C@@]21C		10.4 µM (active) [middle of 4 runs]
c1ccc2c(c1)Cc1ccccc1-2	inactive	
CCCCCCCCOC(=O)CCCCCCCCC(=O)OCCCCCCCC	inactive	

Target: Aryl hydrocarbon receptor (Homo sapiens) (UniProt P35869)
Sequence (P35869 whole entry, looked up): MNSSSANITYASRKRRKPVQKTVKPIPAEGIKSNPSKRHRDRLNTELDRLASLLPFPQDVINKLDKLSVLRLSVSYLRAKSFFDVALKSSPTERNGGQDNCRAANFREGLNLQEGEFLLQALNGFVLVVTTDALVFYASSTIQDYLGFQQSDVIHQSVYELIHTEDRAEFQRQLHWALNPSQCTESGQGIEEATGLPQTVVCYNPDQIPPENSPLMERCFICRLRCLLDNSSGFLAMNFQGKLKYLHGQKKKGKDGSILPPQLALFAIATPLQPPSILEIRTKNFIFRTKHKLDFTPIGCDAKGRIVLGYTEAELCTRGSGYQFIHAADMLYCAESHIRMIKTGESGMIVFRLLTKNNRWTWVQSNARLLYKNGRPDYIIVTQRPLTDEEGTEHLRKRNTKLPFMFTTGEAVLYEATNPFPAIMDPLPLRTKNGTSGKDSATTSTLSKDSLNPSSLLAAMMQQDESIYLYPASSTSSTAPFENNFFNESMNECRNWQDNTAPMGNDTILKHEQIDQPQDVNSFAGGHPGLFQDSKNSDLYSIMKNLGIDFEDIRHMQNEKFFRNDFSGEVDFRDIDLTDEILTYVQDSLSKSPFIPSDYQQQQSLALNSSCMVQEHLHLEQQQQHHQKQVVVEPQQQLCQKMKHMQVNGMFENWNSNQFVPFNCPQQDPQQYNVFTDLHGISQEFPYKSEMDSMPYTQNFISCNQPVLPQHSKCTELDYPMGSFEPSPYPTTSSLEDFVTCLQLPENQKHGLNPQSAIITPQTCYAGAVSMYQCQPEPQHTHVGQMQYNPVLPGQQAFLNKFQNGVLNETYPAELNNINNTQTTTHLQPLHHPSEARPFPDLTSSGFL
Assay: ATG_Ahr_CIS: Attagene CIS-FACTORIAL HepG2 Assay for human Aryl Hydrocarbon Receptor (Ahr) (AID 2282930)
Settings: HepG2 AhR cis-factorial reporter transcription; actives raise or lower the signal
Procedure, shortened: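 Transient MRTU transfection of HepG2 → 24 h compound exposure → total RNA, oligo(dT) RT → PCR, 6-FAM extension, HpaI cut → CE fluorescence. DMSO = baseline; bidirectional curve fit.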

SMILES	outcome	AC50
CC(C)(C)CC(C)(C)c1ccc(O)c(-n2nc3ccccc3n2)c1	inactive	
CC(=O)NC1(c2cccc(F)c2)CCN(CC[C@@]2(c3ccc(Cl)c(Cl)c3)CN(c3ccccc3)C(=O)CO2)CC1	inactive	
CCc1ccc(CCOc2ccc(CC3SC(=O)NC3=O)cc2)nc1 (configuration not stated)	inactive	
CCOC(=O)CC(O)(CC(=O)OCC)C(=O)OCC	inactive	
Oc1cc2ccccc2c2ccccc12	inactive	
CC[C@H](C)[C@@H](C(=O)O)n1sc2ccccc2c1=O	inactive	
CCCCC[C@H](O)CC(=O)CCc1ccc(O)c(OC)c1	inactive	
CN1CCN(c2ccccc2/C=C2\SCCN(c3ccc(Cl)c(Cl)c3)C2=O)CC1	inactive	
Cc1oc(-c2ccccc2)nc1CCOc1ccc(C[C@H](Nc2ccccc2C(=O)c2ccccc2)C(=O)O)cc1	inactive	
CCc1nn(C2CCCCC2)c2cc(C3(C#N)CCC(C(=O)O)CC3)ccc12 (configuration not stated)	inactive	
CC[C@H](c1ccc(O)cc1)[C@@H](CC)c1ccc(O)cc1	inactive	
N#C[C@@H]1CC(F)(F)CN1C(=O)CNC1CC2CCC(C1)N2c1ncccn1 (some centres not stated)	inactive	
CCCCCCCCCCCCc1ccccc1S(=O)(=O)O	inactive	
OCCC(F)(F)C(F)(F)C(F)(F)C(F)(F)C(F)(F)C(F)(F)C(F)(F)C(F)(F)F	inactive	
C[C@@H]1C[C@H]2[C@@H]3CCC4=CC(=O)C=C[C@]4(C)[C@@]3(F)[C@@H](O)C[C@]2(C)[C@@]1(O)C(=O)COP(=O)(O)O	inactive	
COCC(C)O (configuration not stated)	inactive	
OC1CCCCC1	inactive	

SMILES	outcome	AC50
O=[N+]([O-])c1ccc(O)cc1	inactive	
CC(C)(C)c1cc(C(C)(C)C)c(O)c(C(C)(C)C)c1	inactive	
O=C(OCCOCCOC(=O)c1ccccc1)c1ccccc1		71.3 µM (active)
CCC(C)(C)C1CCC(O)CC1 (configuration not stated)	inactive	48.2 µM (active)
Cc1cc(CCN2CCN(c3nsc4ccccc34)CC2)cc2c1NC(=O)CC2(C)C	inactive	
CCCOC(=O)c1ccc(O)cc1	inactive	
CN1CCC[C@H]1c1cccnc1	inactive	
NC(=O)N(O)[C@@H]1C=C[C@H](Oc2cccc(Oc3ccc(F)cc3)c2)C1	inactive	
COC(=O)CCCCC(=O)OC	inactive	
CC(O)CO (configuration not stated)	inactive	
O=C(O)Cc1cc(I)c(Oc2cc(I)c(O)c(I)c2)c(I)c1	inactive	89.3 µM (active)
CCN(CC)CCNc1ccc(CNC=O)c2sc3ccc(OC)cc3c(=O)c12	inactive	
CCCCC(CC)COC(=O)CCCCC(=O)OCc1ccccc1 (configuration not stated)	inactive	
CC#C[C@]1(O)CC[C@H]2[C@@H]3CCC4=CC(=O)CCC4=C3[C@@H](c3ccc(N(C)C)cc3)C[C@@]21C	inactive	6.86 µM (active) and 5.91 µM (active)
c1ccc2c(c1)Cc1ccccc1-2	inactive	
CCCCCCCCOC(=O)CCCCCCCCC(=O)OCCCCCCCC	inactive	
